“And” between values parts separate entries of the source, which are not always exact repeats. Identical values can stand only once. The panel holds about 79,000 compounds, 15% with a hit somewhere; the sample as a whole holds those more often. Unmarked numbers belong to inactive results. The source made the active and inactive calls. Rule as the data show it: active = growth inhibition above about 70%; inactive = the rest.
Key:
[1] = NCI Yeast Anticancer Drug Screen. Data for the rad50 strain (AID 155);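 also: 0% = growth of vehicle-only cultures of the same strain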; details: S. cerevisiae rad50 strain growth inhibition; at 50.0 µM; stronger effect = higher value
Summary of the method: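 A DNA repair-deficient yeast mutant serves as the test organism; compound-induced growth inhibition is calculated against vehicle-treated cells.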

[2] = NCI Yeast Anticancer Drug Screen. Data for the mec2-1 strain (AID 157); details: S. cerevisiae mec2-1 strain, at 50.0 µM, stronger effect = higher value
Summary of the method: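 Strain: mec2-1 (DNA repair/cell cycle alteration). Compound exposure, then growth measured; inhibition expressed relative to vehicle.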

[3] = NCI Yeast Anticancer Drug Screen. Data for the sgs1 mgt1 strain (AID 161);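 also: 0% = growth of cultures given vehicle only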; details: S. cerevisiae sgs1 mgt1 strain, at 50.0 µM, stronger effect = higher value
Summary of the method: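 Read-out: growth inhibition vs vehicle controls. Cells: mutant yeast strain deficient in DNA damage repair.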

[4] = NCI Yeast Anticancer Drug Screen. Data for the cln2 rad14 strain (AID 165);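 also: 0% = growth equal to vehicle treated cultures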; details: S. cerevisiae cln2 rad14 strain, at 50.0 µM, stronger effect = higher value
Summary of the method: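 Compounds are applied to the cln2 rad14 yeast strain, and growth is then compared with that of vehicle-treated cultures to give inhibition.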

[5] = NCI Yeast Anticancer Drug Screen. Data for the bub3 strain (AID 167); details: S. cerevisiae bub3 mutant strain, at 50.0 µM, stronger effect = higher value
Summary of the method: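 Inhibition values come from growth of compound-treated mutant yeast normalised to vehicle-treated controls.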

[6] = NCI Yeast Anticancer Drug Screen. Data for the mlh1 rad18 strain (AID 175); details: S. cerevisiae mlh1 rad18 strain growth inhibition; at 50.0 µM; stronger effect = higher value
Summary of the method: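 Read-out is yeast growth inhibition, calculated against vehicle-only controls. The compound was applied to a strain engineered with DNA damage repair alterations.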

| SMILES | growth inhibition [1] | growth inhibition [2] | growth inhibition [3] | growth inhibition [4] | growth inhibition [5] | growth inhibition [6] |
| --- | --- | --- | --- | --- | --- | --- |
| O=C(O)C(Cl)(Cl)Cl | -0.6% | -22.6% | -15.8% | 14.4% | -17.4% | 21.1% |
| O=[N+]([O-])C(CO)CCC(CO)[N+](=O)[O-] (stereo unspecified) | -6.6% | -14% | -3.9% | -18.8% | -15.7% | -15.5% |
| NCCCP(c1ccccc1)c1ccccc1 | 0.3% | 0.4% | -5.65% | 8.7% | -1.7% | 10.6% |
| CC(=O)CC(C)=O.CC(=O)CC(C)=O.CC(=O)CC(C)=O.[Sm] | 53% | 13.8% | 37.1% | 31.9% | 9.1% | 33.8% |
| NC1CC2CCCCC2CC1c1ccccc1 (stereo unspecified) | 14.8% | 19.4% | 18.5% | 11.9% | -5.85% | 18.1% |
| NC(N)=N/N=C/c1c[nH]c2ccccc12 | -5.4% | -14.2% | -18% | 4.8% | -10.1% | -25.1% |
| CCCCC(CC)COP(OCC(CC)CCCC)OCC(CC)CCCC.[Cl][Sn][Cl] (stereo unspecified) | -8.1% | 16.1% | 14.9% | -10.4% | -6.2% | 21% |
| O=C(N1CCCC1)C1(c2cccc(Cl)c2)CCNCC1 | -26.1% | -53% | -16.2% | 0.25% | -28.1% | -20.7% |
| CP(C)C.[Ag][I] | -26.4% | -7.85% | -0.15% | -41.2% | -9.3% | -2.4% |
| COC(=O)c1cccc(S(=O)(=O)F)c1 | -9.85% | -5.05% | -15.7% | -13.4% | 20.1% | -28.4% |
| CC1(C)CCCC(C)(C)N1[P-]C(=O)[P-]N1C(C)(C)CCCC1(C)C.[C-]#[O+].[C-]#[O+].[C-]#[O+].[C-]#[O+].[C-]#[O+].[C-]#[O+].[Fe].[Fe] (stereo unspecified) | -11.2% | 3.65% | -2% | 13.6% | -5.7% | 8.45% |
| CCN1C2CCC1CC(=O)C2 | 0.95% | 5.9% | -5.7% | -11.9% | -14.2% | 7.85% |
| CCOP(=O)(OCC)/C(=C/c1cccs1)CC(C)=O | 7.8% | -57.6% | -27.9% | 14.6% | -25.9% | -76% |
| CC1(O)CCC(O)CC1CC(=O)O (stereo unspecified) | 11.8% | 8.5% | 9.45% | 22.1% | -0.15% | 11.4% |
| Cc1cc(Cl)nc(N)n1 | -5.3% | 4.55% | -5.4% | -13.9% | 10.1% | -21.4% |
| COc1ccc2c(c1O)C1=CC(=O)CCC13CCN(C)C3C2 (stereo unspecified) | -5.6% and 4.1% | -6.65% and -22.6% | 8.05% and 18.8% | 3% and 8.05% | 8.1% and 2.4% | 1.4% and 0.55% |
| CCOC(=O)C1OC(C2(C)OC3(OC4(C=CC3O)OC(C(C)C(=O)C(C)C(O)C(C)CC(C)c3c(Cl)cc(C)c(O)c3C(=O)O)C(C)CC4C)C(C)C2OC)CC1O (stereo unspecified) | -12.7% | -27% | -6.95% | 22.9% | 5.9% | 5.75% |
| CN(C)c1ccc(-c2ccc(N(C)C)cc2)cc1 | -10.6% | 7.3% | 5.45% | 17.6% | 3.2% | -2.6% |
| COc1ccc(CCN(C)C(C)C2C3CC4CC(C3)CC2C4)cc1OC (stereo unspecified) | 35.5% | 11.3% | 19.2% | -16.4% | -1.1% | 17.9% |
| CC(=O)CC1(OC(=O)C2C(C=C(C)C)C2(C)C)C(=O)Nc2ccccc21 (stereo unspecified) | 40.5% | 16.4% | 18.6% | 8.85% | 23.1% | 39.5% |
| CCCCN(CCCC)CC(=O)c1ccc(Br)cc1 | 7.05% | 2.5% | 20.2% | -24.4% | 18% | 27.6% |

| SMILES | growth inhibition [1] | growth inhibition [2] | growth inhibition [3] | growth inhibition [4] | growth inhibition [5] | growth inhibition [6] |
| --- | --- | --- | --- | --- | --- | --- |
| C[N+](C)(C)CCP(=O)([O-])O | -3.3% | 0% | 1.55% | -13.1% | -3.1% | 5.45% |
| O=C(CN1CCOCC1)c1ccccc1 | -1.55% and -6.6% | -4.1% and -13.4% | -2.65% and -9.4% | 3.55% and -42% | -3.85% and -14.3% | -1.85% and -22.9% |
| NC(=O)Cc1nn[nH]n1 | -16.4% | -13.8% | -27.1% | 5.95% | -7.35% | -21.9% |
| CCN(CC)c1cc[c]([Hg][O]C(C)=O)cc1 | 99.2% (active) | 99% (active) | 99.5% (active) | 99.2% (active) | 99% (active) | 99.2% (active) |
| CC1=CC(=O)C=CC1=O | 39.1% | 52.3% | 28.9% | 12.4% | 11.3% | 55.4% |
| Clc1ccc(N=P(c2ccccc2)(c2ccccc2)c2ccccc2)cc1.[Cl][Co][Cl] | 49% | 11.1% | 44.5% | 18.1% | 22.1% | 14.6% |
| O=[N+]([O-])c1ncc[nH]1 | 6.75% | -19.7% | 11.6% | 3.1% | 8.2% | 14.9% |
| COC1CC(OC2C(C)OC(OC3C(C)OC(OC4C(C)OC(O[C@H]5CC[C@@]6(C)C(=CC[C@]7(O)[C@@H]6C[C@@H](OC(C)=O)[C@@]6(C)[C@]7(O)CC[C@@]6(O)C(C)=O)C5)CC4OC)CC3OC)CC2OC)OC(C)C1O (stereo partly specified) | -7.85% | -7.45% | -9.55% | -3.7% | -12.7% | -47.1% |
| O.O.[NH-]C1CCCCC1[NH-].[Pt+2] (stereo unspecified) | 19.6% | 33.6% | 6.25% | -5.95% | 3.05% | 44.2% |
| Cc1ccc(C2=NOP(c3ccccc3)(c3ccccc3)(c3ccccc3)C2)cc1 | 19.5% | 2.7% | 39% | -37.8% | 23.6% | 23.9% |
| Cc1ccc2nc(NC(=O)C(=O)C3C(=O)NC(=S)NC3=O)sc2c1 | -2.75% | -19.1% | 2.85% | 2.4% | -8.95% | -40% |
| [Se]=P(N1CCCCC1)(N1CCCCC1)N1CCCCC1 | 21.6% | 2.75% | 6.4% | 6.55% | 11.4% | 10.2% |
| C/C(=C\C(C)C)C1(C)C(=O)NC(=O)NC1=O | 8.85% | 11.4% | -6.3% | 4.95% | 4.4% | -19.3% |
| O=c1oc2cc(O)ccc2c(O)c1C(c1cccnc1)c1c(O)c2ccc(O)cc2oc1=O | 0.75% | 1.25% | 11.7% | -0.05% | -0.5% | -80.5% |
| C/C(=N\N(C)C)C(CN(C)C)C(c1ccccc1)c1c(O)c2ccccc2oc1=O (stereo unspecified) | 16.8% | -18.5% | 13.8% | 1.5% | 37.8% | 18.9% |
| CCOC(=O)C1C(=O)C(=O)N2CCc3c([nH]c4ccccc34)C12 (stereo unspecified) | 17.5% | 7.55% | 34% | 12.4% | -3% | 15.6% |
| N.N.N.N.O=C([O-])C(=O)O.O=C([O-])C(=O)[O-].[Co+3] | -2.9% | 1.5% | -10.6% | 13.6% | 11.9% | -11.6% |
| COc1cc([C@@H]2c3cc4c(cc3C[C@H]3COC(=O)[C@@H]32)OCO4)cc(OC)c1OC | 5.2% | -3.05% | 10.2% | 27.6% | 24.4% | 13.6% |
| O=C(O)C(F)(F)F.O=C(O)C(F)(F)F.O=C(O)C(F)(F)F.O=C(O)C(F)(F)F.[Rh].[Rh] | 26.8% | 17.1% | 22.1% | 21.2% | 21.4% | 28% |
| N.N.N.N.[Co+3].[O-][Cl+3]([O-])([O-])[O-].[OH3+].[OH3+] | -25.4% | -1.15% | -22.3% | 13.9% | -6% | -13.6% |
